In ChEMBL document CHEMBL1157539, “Thousands of chemical starting points for antimalarial lead identification” (Nature, 2010):

What was measured:
Type in all cases: functional
Plasmodium falciparum [1] = test: GSK_TCMDC: Inhibition of Plasmodium falciparum 3D7 in whole red blood cells, using parasite LDH activity as an index of growth. Test compounds present at 2uM
Plasmodium falciparum [2] = test: GSK_TCMDC: Inhibition of Plasmodium falciparum Dd2 in whole red blood cells, using parasite LDH activity as an index of growth. Test compounds present at 2uM
HepG2 = test: GSK_TCMDC: Percent inhibition of human HepG2 cell line. Test compounds present at 10uM.

SMILES	Inhibition (Plasmodium falciparum [1]) [%]	Inhibition (Plasmodium falciparum [2]) [%]	Inhibition (HepG2) [%]
CO/C(=C\C=C/c1cc2cc(Cl)c(Cl)cc2[nH]1)C(=O)NC1CC(C)(C)N(C)C(C)(C)C1	93	34	65
Cc1cc(-c2ccc(NC(=O)Nc3ccc4nccc(N5CCN(C)CC5)c4c3)cc2C)cc(C)n1.Cl	100	76	0
Cc1cnc(Nc2cccnc2)nc1Nc1ccccc1C(=O)NC(C)C	85	26	9
CCc1cccc(OCC2CCCN(c3ccc(C(=O)NC4CC4)cn3)C2)c1 (configuration not stated)	94	73	0
C#CCOc1ccccc1CN1CCC(N2CCc3cc(NC(=O)c4cc(C)on4)ccc32)C1 (configuration not stated)	95	94	16
O=C(Nc1cccc(-c2ccc(-c3nc4cc(F)ccc4[nH]3)cc2)c1)c1ccoc1	85	6	39
COc1cccc(CCc2cccc(CNC(C)=O)c2)c1	88	0	2
CCN(CC)CCNc1ccnc2[nH]c3ccc([N+](=O)[O-])cc3c12	100	76	6
COc1cc(C(=O)Nc2ccc3nc(N4CCN(C)CC4)cc(C)c3c2)cc(OC)c1OC	100	79	18
CS(=O)(=O)c1cccc(-c2cnc3[nH]cc(-c4ccc(C(=O)O)cc4)c3c2)c1	99	100	6
COc1c(CN2CCCC2)cccc1-c1cc2c(-c3ccc(C(=O)O)c(C(C)C)c3)ccnc2[nH]1.O=C(O)C(F)(F)F	99	98	56
CC(=O)N(C)C1CCN(Cc2ccc(-c3cccc(-c4nc5cc(F)ccc5[nH]4)c3)cc2)C1.O=C(O)C(F)(F)F (configuration not stated)	100	79	28
O=C(NC1c2ccccc2Oc2ccccc21)c1ccccc1O	95	0	0
COc1ccc(-c2nonc2NC(=O)c2cccc(C)c2)cc1OC	97	8	24
O=C(/C=C/c1cc(C(F)(F)F)ccc1F)NCCCCCN1CCC(c2c[nH]c3ccccc23)CC1	88	4	39
O=C(Nc1ccc(Cl)cc1)c1ccc(S(=O)(=O)NCC2CCN(CC3CCCCC3)CC2)cc1.O=C(O)C(F)(F)F	93	8	40
C[C@H](NC(=O)c1c(CN2CCN(C(=O)C(C)(C)C)CC2)c(-c2cccs2)nc2ccccc12)C1CCCCC1	89	62	2
Cl.Clc1cc(Br)ccc1-c1ccc(CNCC2CCNCC2)o1	96	39	100
O=C(N1CCN(c2ccc(C(F)(F)F)cc2[N+](=O)[O-])CC1)C(Cl)(Cl)Cl	100	99	29
CN(C)Cc1c(O)ccc2[nH]c(-c3ccc(F)cc3F)nc12	99	17	4
C=C1C(C(=O)OCC)=CN(CC)c2cc(O[C@@H]3CCN(C(=O)OC(C)(C)C)C3)ccc21	97	94	13
CC(C)(C)c1ccc(CN2CCC(CNC(=O)c3cc(-c4cccc(Cl)c4)cs3)C2)cc1.O=C(O)C(F)(F)F (configuration not stated)	100	83	44
COCCNC(=O)C1CCN(C(c2ccc(Cl)cc2)c2ccc(Cl)cc2)CC1	86	73	3
COc1cccc(C(=O)NC(C=Cc2ccccc2)c2cc(Cl)c3cccnc3c2O)c1 (configuration not stated)	95	58	27
COc1ccc(CNc2ccnc3cc(OC)ccc23)cc1	100	74	7
CCOC(=O)c1ccc(NC(=O)Nc2ccc(-c3ccc(-c4nc5cc(C(F)(F)F)ccc5[nH]4)cc3)cc2)cc1	100	52	20
O=C(/C=C/c1ccc(Cl)c(Cl)c1)NCCCCCN1CCC(NC(=O)NC2CCCCC2)CC1	96	44	22
O=C(NCCCc1ccccc1)c1ccc(O)c(-c2cc(Cl)cc(Cl)c2)c1	99	98	0
Fc1cccc(COc2ccc(Nc3ncnc4sc(C#C[C@H]5CC[C@H](CN6CCOCC6)N5)cc34)cc2Cl)c1	92	23	16
